Rows were chosen to be rich in hits. Some 21% of all compounds tested hit in one or more screens of this group.
Shiga inhibitor: blocks Shiga toxin action in Vero cells; Vero cells, Shiga toxin protein synthesis inhibition reporter; actives 9.2% (n = 290,000); AID 2315; inhibition, % at 38.7 µM; in the data active = inhibition mostly above about 28%, no sharp cut-off; inactive = mostly below about 43%; also: 0% is about no effect
Pf growth 48h: inhibits P. falciparum growth in the first generation, 48 h; Potency, µM (doses to about 28.7 µM), for the others: top-dose activity change, negative = inhibition, hits mostly inhibitors; AID 504832; P. falciparum luciferase growth in erythrocytes, 48 h; actives 5.9% (n = 310,000); also: potency is read from the fitted curve at half-maximal effect; % is scaled to controls: 0 for no effect and ±100 for the full control effect
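Erythrocytes infected with P. falciparum carrying an integrated firefly luciferase reporter (2% hematocrit, 0.1% parasitemia final) were exposed to compounds in RPMI 1640 with 0.5% Albumax at 37 C, 5% CO2. Growth inhibition was scored as reduced luminescence.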
Giardia FBPA inh: Giardia lamblia aldolase inhibition; A8B2U2; purified Giardia FBPA; Potency, µM (doses to about 59.6 µM), inactives show at the top dose activity, negative = inhibition, usual class: inhibitors; actives 0.71% (n = 290,000); AID 2451; also: potency is read from the fitted curve at half-maximal effect; % is scaled to controls: 0 for no effect and ±100 for the full control effect; nearly all actives have a fitted effect of over 55% in size
Target sequence (A8B2U2 whole entry, looked up): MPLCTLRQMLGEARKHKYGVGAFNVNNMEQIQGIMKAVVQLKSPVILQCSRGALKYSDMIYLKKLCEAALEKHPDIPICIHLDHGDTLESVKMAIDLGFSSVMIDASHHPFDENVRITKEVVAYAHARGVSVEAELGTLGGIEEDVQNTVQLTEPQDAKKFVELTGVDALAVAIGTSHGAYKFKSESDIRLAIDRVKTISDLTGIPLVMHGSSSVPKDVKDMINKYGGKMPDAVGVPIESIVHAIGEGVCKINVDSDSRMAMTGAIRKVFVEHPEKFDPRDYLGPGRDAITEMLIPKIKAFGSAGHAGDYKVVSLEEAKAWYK
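Giardia FBPA (40 nM reagent) was preincubated 10 min at RT with compound (up to 57.5 uM final), then substrate plus GAPDH/TPI/NAD/arsenate coupling system with diaphorase/resazurin was added; resorufin fluorescence (525/598 nm) was read after 20 min.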
CHX counter: counter-screen hit for Shiga toxin inhibitors, cycloheximide; cell reporter, cycloheximide protein synthesis inhibition counterscreen; max response, %; actives 12% (n = 300,000); AID 2314; in the data active = max response mostly above about 13%, no sharp cut-off; inactive = mostly below about 14%; also: read at 38.3 µM for the half of the compounds with a filed dose; 0% is about no effect
NS1 function inh: influenza NS1 inhibition. Potency, µM (top dose mostly 46.1 µM), for inactives: top-dose activity, positive = more growth. actives 0.4% (n = 270,000). AID 2326; calls by dose curve; also: potency is read from the fitted curve at half-maximal effect; actives are rising curves; nearly all actives have a fitted effect of over 50% in size
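Compounds were scored for reversing the slow growth caused by influenza A NS1 in S. cerevisiae, measured by optical density at 600 nm. Assay medium contained 2% galactose at pH 6.0; NS1-free yeast of the same strain were the positive control.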
Pf growth 96h: P. falciparum growth inhibition at 96 hours; P. falciparum luciferase reporter growth, 96 h; Potency, µM (titrated, usually from 28.7 µM), for the others: at the top dose activity change, negative = inhibition, actives largely listed as inhibitors; actives 6.9% (n = 320,000); also: potency is read from the fitted curve at half-maximal effect; % is scaled to controls: 0 for no effect and ±100 for the full control effect
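Cell-based qHTS: luciferase-tagged P. falciparum in erythrocytes (2% hematocrit, 0.05% parasitemia final) incubated with compounds for 96 hours, 37 C, 5% CO2; luciferase detection reagent then added and luminescence measured.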
The depositor's hits bear a star; ? = inconclusive; · = not tested or not shown; [ ] = dose if it differs, or a comment. Unless noted, calls follow the shape of the dose curve; as a rule, active = well fitted curve in the direction sought with a large enough effect; inconclusive = small, poorly fitted or top-dose-only effect, or another doubt; inactive = no such curve, though single readings can be large; an effect the other way counts as inactive or inconclusive.

SMILES	Shiga inhibitor	Pf growth 48h	Giardia FBPA inh	CHX counter	NS1 function inh	Pf growth 96h
O=C(CCN1C(=O)/C(=C\c2ccccc2)SC1=S)N1CCOCC1	-2.0	11.7µM*	-6.2%	-1.0	0.8%	-14.5%
Cn1c2ccccc2c2nnc(SCc3nnc(-c4ccccc4)o3)nc21	-14.1	9.4%	-2.6%	-2.7	1.1%	4.15µM*
Cc1ccc(/C=N\Nc2nc3ccc(Cl)cc3[nH]2)o1	119.2*	2.62µM*	-5.7%	41.1*	-41.3%	2.33µM*
COc1ccc(C(=O)N2CCC[C@@]3(CCN(Cc4cc(C(F)(F)F)cc(C(F)(F)F)c4)C3)C2)cc1	·	·	3.2%	·	·	·
S=C(N/N=C/c1ccccc1)N1CCOCC1	56.7*	-28.6%	25.9%	39.9*	-13.5%	?
CCCS(=O)(=O)c1nc(S(=O)(=O)c2ccc(C)cc2)c(N2CCC(C)CC2)s1	-1.8	?	·	-2.7	-1.3%	14.7µM*
CCOc1ccc(CCNC(=O)COC(=O)Cn2nc(C)c([N+](=O)[O-])c2C)cc1OCC	·	-0.3%	·	·	·	-1.4%
CCOc1ccc(S(=O)(=O)N2CCCC(C(=O)NCc3ccccc3)C2)cc1 (stereo not given)	-15.5	12.5%	5.6%	-2.1	-1.1%	36.5%
Cc1ccccc1C1c2[nH]c3ccccc3c2C[C@H]2C(=O)N(C3CCN(Cc4ccccc4)CC3)CC(=O)N12 (stereo not given in full)	-4.9	3.29µM*	2.8%	-3.0	9.9%	0.329µM*
CCOC(=O)N1CCN(C(=O)c2ccccc2NC(=O)c2ccc(C(C)(C)C)cc2)CC1	-3.4	10.4µM*	-3.1%	-2.0	-8.9%	?
COc1ccc(C2C(C(=O)Nc3cccnc3)=C(C)Nc3nc(-c4cccs4)nn32)cc1 (stereo not given)	2.6	11.7µM*	4.6%	-2.0	15.6%	?
COc1ccc(C2/C=C\CN(S(=O)(=O)c3cccc4cccnc34)CC(=O)N2Cc2ccc(F)cc2)cc1 (stereo not given)	-3.6	?	-0.9%	4.9	?	11.7µM*
CCc1cc2cc(C)ccc2nc1SCC(=O)NNC(=O)c1ccco1	-3.7	?	2.9%	3.2	13.4%	-28.1%
Fc1ccc(-c2nnc3ccc(N4CCCC4)nn23)cc1	-11.0	-2.7%	-2.3%	-6.6	-36.8%	-13.9%
COC(=O)c1ccc(/C=C/c2nc3ccccc3c(=O)[nH]2)cc1	50.8*	151.4%	-2.8%	12.7	1.8%	155.9%
CCC(C(=O)NC(CC(=O)O)c1ccc(Cl)cc1)c1ccccc1 (stereo not given)	-3.6	0.0%	10.8%	0.5	7.8%	-0.4%
CCOC(=O)[C@@H]1[C@H]2COc3cc(OC)ccc3[C@H]2N2C(=O)N(c3ccc(F)cc3)C(=O)[C@@]12C	-4.4	?	8.2%	1.0	15.7%	?
COc1ccc(C(=O)CC(SCC(NC(C)=O)C(=O)O)c2ccc(Cl)cc2)cc1OC (stereo not given)	30.1	4.0%	-14.9%	-2.1	-0.4%	?
COc1ccc(C(=O)NC(=S)Nc2cc(C)ccn2)cc1[N+](=O)[O-]	-8.2	30.5%	?	6.7	16.0%	4.65µM*
C#CCn1cc(/C=N/NC(=O)COc2cccc3cccnc23)c2ccccc21	25.9*	0.1%	-3.1%	11.8*	3.9%	11.0%
NC(=O)CC(NC(=O)Cc1cccc2ccccc12)c1ccc(N2CCC(N3CCCC3)CC2)c([N+](=O)[O-])c1 (stereo not given)	-2.0	31.9%	7.3%	-0.8	-16.1%	57.0%
CCCN1CN=C(Nc2nc3ccccc3o2)NC1	129.5*	84.6%	-5.8%	32.3*	-1.1%	44.4%
c1ccc(C2CC(c3ccccc3)C(c3ccccc3)N2)cc1 (stereo not given)	-1.8	-5.0%	6.6%	7.2	12.8%	9.28µM*
CCCOc1ccc(NC(=O)CC2C(=O)N(c3ccc(OCC)cc3)C(=S)N2C2CC2)cc1 (stereo not given)	2.2	?	0.7%	-1.4	4.6%	?
COc1ccccc1NS(=O)(=O)c1cccc(NC(=O)Nc2ccccc2)c1	-2.9	-0.6%	-3.7%	-1.3	22.1%	-4.8%
SMILES	Shiga inhibitor	Pf growth 48h	Giardia FBPA inh	CHX counter	NS1 function inh	Pf growth 96h
CCOC(=O)c1sc(-c2ccccc2)cc1NC(=O)Nc1ccccc1	4.1	0.0%	2.4%	8.5	-24.5%	?
CCN(CC(=O)NCc1ccc(Cl)cc1)C(=O)CCC(=O)c1ccc(F)cc1	·	?	·	·	·	-0.3%
Cc1cccc(C)c1NS(=O)(=O)c1cc2c3c(c1)CC(=O)N3CCC2	-12.3	9.28µM*	·	-4.1	?	?
COc1cc(C(C[N+](=O)[O-])c2c(-c3ccccc3)cc3ccccn23)cc(OC)c1OC (stereo not given)	32.7	·	?	16.0	28.5%	11.7µM*
CC(C)(C)c1cc(CCC(=O)NCC2CCCO2)cc(C(C)(C)C)c1O (stereo not given)	-11.0	-0.8%	·	-3.2	5.0%	?
CCOc1ccc(CCNC(=O)COC(=O)/C=C/c2ccc(C)o2)cc1OCC	-1.4	13.1µM*	·	10.8	-3.1%	5.22µM*
O=C(NNc1cccc(Cl)n1)c1ccc(Cl)cc1Cl	29.1	52.8%	-7.7%	24.0*	-2.9%	0.0%
O=[N+]([O-])c1ccccc1-c1ccc(/C=N/n2cnnc2)o1	-22.3	9.8%	-13.4%	-2.9	5.8%	50.3%
CCCCN1C(=O)/C(=C/C=C2\SCCN2C)SC1=S	67.1*	182.9%	-21.1%	32.8*	·	-1.0%
CCOc1ccc(C(=O)NCC(=O)N2CCC3CCCCC3C2)cc1OCC (stereo not given)	2.6	-11.2%	-3.1%	-1.5	-15.4%	-16.2%
COc1ccc(C(=O)Nc2ccc3ccccc3n2)c(OC)c1OC	74.0*	33.7%	-2.7%	50.8*	8.8%	114.3%
COc1ccc(CC(=O)N/N=C/c2ccc(-c3ccc(F)cc3)o2)cc1OC	-2.2	-18.5%	-3.3%	-1.8	-15.3%	0.9%
CC(=O)c1sc(NC(=O)c2cccc(N3C(=O)CCC3=O)c2)nc1-c1ccccc1	·	9.9%	·	·	·	9.1%
Cc1ccc(C(=O)N/N=C(/CC(=O)c2cccs2)C(F)(F)F)cc1	-2.8	16.0%	9.5%	23.2*	4.9%	-19.5%
S=C(NCc1ccccc1)Nc1ccc2ccccc2c1	101.9*	19.9%	·	76.1*	13.9%	?
COc1cc(/C=C(\C#N)C(=O)NC(C)C)cc(Cl)c1O	-4.6	0.0%	-15.2%	-2.2	-10.0%	-5.4%
COc1ccc([C@H]2CC(=O)C=C(c3ccc(Cl)c(C(F)(F)F)c3)C2)cc1	·	-6.8%	·	·	·	?
Nc1nnc(CC(=O)N/N=C/c2ccc(-c3ccccc3)o2)s1	-9.3	22.5%	-2.1%	-3.7	4.7%	-4.5%
Nc1ncnc2c1ncn2[C@@H]1O[C@H](C(=O)NC2CC2)[C@H](O)[C@H]1O	·	·	2.9%	·	-3.1%	·
C/C(CCN1CCCCc2nc(C)c(C)cc21)=N\O[C@@H](C)CN1CCCCc2nc(C)c(C)cc21	-2.7	13.1µM*	3.6%[12.9 µM]	-4.0	-2.1%	11.7µM*
Cc1cc(C)c(CN2CCC(n3nccc3NC(=O)CCOc3ccccc3)CC2)cc1C	2.3	?	4.9%	-1.3	-11.5%	13.1µM*
CCSc1nnc2ccc(-c3ccc(OC)c(OC)c3)nn12	18.8	-22.1%	-6.5%	24.9*	-8.3%	35.1%
O=C(NC(=S)Nc1ccccc1C(F)(F)F)c1ccccc1F	-5.6	-13.0%	-5.2%	1.7	0.3%	-3.4%
CC1CCN(C(=O)CNC(=O)c2ccc(Cl)cc2Cl)CC1	49.7*	·	0.0%	27.2*	0.1%	94.3%

High-throughput results (PubChem BioAssay)
